Among the data in PubChem BioAssay AID1663 (Broad Institute, 2009) are inhibition values, retold here.

Among all 300,000 compounds or so, about 660 (0.22%) were called active. This is one part of a sample in which actives are shown more often than they occur.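 How the source made its calls: active means mean replicate score, as percent of positive control, at or above 50; inconclusive means mean below 50 but at least one replicate at or above 50; inactive means mean and every replicate below 50.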

The assay is described as follows: blockers of SFLLRN-triggered platelet ATP release – cell-based, MLPCN, human platelets, primary screen (AID 1663). The settings on record: human platelet-rich plasma, SFLLRN dense granule ATP release, luminescence; active compounds read high;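 compounds screened at 7.5 µM in platelet-rich plasma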.
With `COC(=O)[C@@]12CCCN1[C@H](c1ccc(-c3ccc(F)cc3)c(OC)c1)[C@H]1C(=O)N(C)C(=O)[C@H]12`, the inhibition was 0.984% (inactive).
The result for `Cc1cccc(N=C2NN=C(c3c[nH]c4ccccc34)CS2)c1` reads -0.733% (inactive).
`CC[n+]1cc(C)ccc1/C=C/c1ccc(N(C)C)cc1`: the inhibition was 9.22% (inactive).
The result for `COC(=O)CN1C(=O)C(C)(C)Oc2ccc(C(=O)Nc3cccc(OC)c3)cc21` reads -3.5% (inactive); that for `CCOC(=O)/C(N=Nc1cc(C(=O)O)cc(C(=O)O)c1)=C(\O)CCl`, 10.2% (inactive); that for `CC(=O)Nc1ccc(S(=O)(=O)NCC2CCC(C(=O)NCCc3ccccc3)CC2)cc1` (stereo not given), -0.696% (inactive).
Turning to `COc1cccc(CNC(=O)CCCC(=O)Nc2cccc([N+](=O)[O-])c2)c1`, the inhibition was 6.93% (inactive).
For `COc1cc2c(cc1OC)CN(CC(=O)Nc1ccc(F)cc1)CC2`, the inhibition was 7.57% (inactive).
With `CCOC(=O)c1cnc2nc(SCc3ccccc3Cl)[nH]n2c1=O` the figure was 3.83% (inactive); with `CCCCC(=O)Nc1ccccc1N1CCN(c2ccc(F)cc2)CC1`, 2.05% (inactive).
The result for `O=C(Nc1ccn(Cc2ccccc2)n1)c1cccc(F)c1` reads 7.39% (inactive).
With `Cc1ccc2c(C)c(C(=O)N(C)CCC3CCCCO3)oc2c1C` (stereo not given) the figure was 4.71% (inactive).
Turning to `Cc1nc(N)c(Br)c(C)c1Br`, the inhibition is -11.2% (inactive).
On to `CC(=O)N1CCN(CC(c2ccccc2)c2ccccc2)CC1`, for which the inhibition was 7.74% (inactive).
Turning to `COC(=O)c1sc(NC(=O)c2ccc(OC)cc2OC)nc1C`, the inhibition is 57.3% (active).
With `O=C(Nc1ccc(-n2cccn2)cc1)C1CCN(Cc2ccsc2)CC1` the figure was 0.088% (inactive); with `CCOC(=O)c1ccc(NC(=O)Cn2cnc3cc(C)c(C)cc32)cc1`, 9.16% (inactive).
Consider `Cc1cccc(NC(=O)CCn2c(=O)oc3ccccc32)c1`, for which the inhibition was 8.63% (inactive).
With `N#Cc1c(N)nc2c3c(sc(=N)c2c1N)NC(=O)CC3c1ccccc1Cl` (stereo not given) the figure was -3.78% (inactive).
On to `COc1ccc(/C=N/NC(=O)c2ccc3c(c2)OCCO3)c(OC)c1`, for which the inhibition was -1.2% (inactive).
With `CCn1c(SCC(=O)NC2CCCC2)nnc1-c1ccoc1C` the figure was -1.97% (inactive); with `CCOc1ccc(C2C3=C(CCCC3=O)N(CC(=O)O)C3=C2C(=O)CCC3)cc1`, -23.7% (inactive); with `COc1ccc(CCN2C(=O)N(c3ccc(OC)cc3)C(=O)C2CC(=O)Nc2ccc(OC)cc2)cc1` (stereo not given), -2.02% (inactive).
`O=C(Nc1ccn(Cc2ccc(F)cc2)n1)c1ccncc1`: the inhibition is 50.5% (active).
With `Cc1ccc(Oc2nc(-c3ccccn3)nc3ccccc23)cc1` the figure was 7.76% (inactive); with `O=C1c2ccccc2C2=Nc3ccccc3SC(c3ccccc3F)C12` (stereo not given), 2.23% (inactive); with `O=C(C[n+]1ccccc1)N/N=C/c1ccc(O)cc1`, 2.83% (inactive).
The result for `COc1ccc(CNC(=O)c2cc(C(=O)C3CC3)c[nH]2)cc1` reads -3.25% (inactive); that for `Cc1sc2ncn(CC(=O)NCCCC(=O)N(C)Cc3ccccc3)c(=O)c2c1C`, 10.8% (inactive).
With `COc1ccc(C2=NS(=O)(=O)N(C)C(C(=O)N(C)Cc3ccccc3)=C2)cc1` the figure was 0.338% (inactive); with `Cc1nonc1C(=O)N/N=C/c1ccc(O)cc1`, 103% (active); with `CCCC(=O)Nc1cccc(NC(=S)NC(=O)C(C)Oc2ccc(Cl)cc2Cl)c1` (stereo not given), 4.37% (inactive).
For `CCC1CCCCN1C(=S)Nc1ccc(S(=O)(=O)Nc2ncccn2)cc1` (stereo not given), the inhibition was -1.83% (inactive).
In the case of `Cc1ccc(OCC(=O)Oc2ccccc2[N+](=O)[O-])cc1`, the inhibition was -2.97% (inactive).
For `O=C(Oc1ccc(-c2nc(-c3ccccn3)no2)cc1)c1ccccc1`, the inhibition was 83.2% (active).
With `COC(=O)c1c(NC(=O)CN2C(=O)NC(CCc3ccccc3)C2=O)sc2c1CCCCC2` (stereo not given) the figure was -0.263% (inactive); with `COC(C[C@@H](O)[C@H](C)[C@H](O)COCc1ccccc1)OC`, -0.14% (inactive); with `Cc1nn(C)c(Cl)c1CN1CCC(Oc2ccc(C(=O)N3CCCC3)cc2)CC1`, 0.366% (inactive).
The result for `CN(CCO)c1ccc(/C=N/Nc2nncc3ccccc23)cc1` reads 76.1% (active).
The result for `C=CCN(C(=O)Nc1ccc2c(c1)nc(C)n2C)c1ccccc1` reads 3.61% (inactive); that for `Cc1cc(C(F)(F)F)nn1-c1nc(-c2ccco2)cc(C(F)(F)F)n1`, 0.688% (inactive).
Turning to `CCOC(=O)Cc1cc(=O)[nH]c(/N=C(\N)Nc2ccc(OC)cc2)n1`, the inhibition is 8.61% (inactive).
For the molecule `COc1ccc(-n2cc(-c3ccccc3)c3c(=S)nc[nH]c32)cc1`, the inhibition was 5.15% (inactive).
The result for `O=C(Nc1ccncc1)Nc1ccc(F)cc1` reads 4.47% (inactive); that for `CCN1CCN(C(=O)c2ccc(CN(c3ccc(C)c(C)c3)S(C)(=O)=O)cc2)CC1`, 3.03% (inactive).
The result for `Cc1ccnc(NC(=O)CNC(=O)c2ccccc2)c1` reads -2.51% (inactive); that for `CC1CCCCN1S(=O)(=O)c1ccc(C(=O)Nc2nnc(-c3cccs3)o2)cc1` (stereo not given), -0.561% (inactive); that for `COCCN(CCOC)c1nc(N)c2c(N)nc3c(c2c1C#N)CC(=O)N3Cc1ccc(Cl)cc1`, -8.74% (inactive).
For the molecule `Cc1ccc2c(cnn2C(=O)CCC(=O)NC2CCCC2)c1`, the inhibition is 6.24% (inactive).
For `CCOC(=O)C1CCN(Cc2nnc(-c3cccc(Br)c3)o2)CC1`, the inhibition was 2.47% (inactive).
The result for `Brc1ccc(C2CC(c3ccccc3)=Nc3ccccc3N2)cc1` (stereo not given) reads 7.02% (inactive); that for `Cc1c(Cl)cccc1NC(=S)NCC(O)c1ccccc1` (stereo not given), 3.98% (inactive).
As for `COc1ccccc1C(=O)COC(=O)CNS(=O)(=O)c1ccc(NC(C)=O)cc1`, the inhibition is 6.24% (inactive).
Regarding `CCN1C(=NCc2ccc(OC)cc2)N[C@@H](CCc2ccccc2)[C@H](C(=O)NCc2ccc(OC)cc2)[C@H]1C`, the inhibition is 9.74% (inactive).
The result for `CC1CCC2(CC1)NC(=O)N(Cc1nnc(-c3cccs3)o1)C2=O` (stereo not given) reads 3.04% (inactive); that for `CCCC(C)C(=O)OCC(=O)Nc1c(Br)cc(C)cc1Br` (stereo not given), 20.5% (inactive).
`COc1ccc(NC(=O)c2cc(-c3ccc(C)cc3)on2)cc1`: the inhibition is 7.98% (inactive).
Consider `CCOc1ccc(/C(O)=C2\C(=O)C(=O)N(c3ccc(OC)cc3)C2c2ccccc2[N+](=O)[O-])cc1` (stereo not given), for which the inhibition was 14.9% (inactive).
For the molecule `CC1(c2ccc(Cl)cc2Cl)NC(=O)N(CC(=O)Nc2cccnc2Cl)C1=O` (stereo not given), the inhibition was -2.12% (inactive).
With `Cc1nn(CC(=O)NCC2CCCO2)c(=O)c2cc3ccccc3n12` (stereo not given), the inhibition was -4.75% (inactive).
The result for `CN(C)c1nc(=Nc2cccc(Cl)c2)ss1` reads -3.66% (inactive); that for `CCC(C)(C)NC(=O)CN(C(=O)CCC(=O)Nc1cc(C)ccn1)c1ccc2c(c1)OCCO2`, 0.138% (inactive); that for `O=C(CN1CCOCC1)N1CCCc2c1c(=O)oc1ccc(OCc3ccccc3)cc21`, -1.74% (inactive).
As for `CC(C(=O)NC1CCCCC1)N1C(=O)c2cccc3cccc1c23` (stereo not given), the inhibition was 7.75% (inactive).
As for `CCN(CC)S(=O)(=O)c1ccc(-c2cn3ccc(C)cc3n2)cc1`, the inhibition is 5.08% (inactive).
Regarding `COc1ccc(C(C)=O)cc1CN1C(=O)NC2(CCCCC2C)C1=O` (stereo not given), the inhibition is -14.5% (inactive).
With `Cc1ccc(NS(=O)(=O)c2ccc(C(=O)NCCCN3CCOCC3)cc2)cc1` the figure was -3.44% (inactive).
As for `COc1cc(/C=N/Nc2nn3cnnc3c3ccccc23)cc(OC)c1OC`, the inhibition was 11.5% (inactive).
With `CCOc1ccc(S(=O)(=O)N2CCC(C(=O)NCc3ccccn3)CC2)cc1Cl` the figure was -1.17% (inactive).
For the molecule `CC(C)Oc1ccc(CCc2n[nH]c(=S)n2Cc2ccccc2)cc1`, the inhibition is -6.11% (inactive).
On to `CCN(CC(=O)NCc1cccs1)S(=O)(=O)c1ccc(NC(C)=O)cc1`, for which the inhibition was -21.6% (inactive).
With `Cc1onc(C(=O)Nc2ccc3c(c2)OCO3)c1[N+](=O)[O-]` the figure was 75.7% (active); with `Cc1csc(Nc2ccc(Cl)cc2)[n+]1-c1ccc(Cl)cc1`, -1.67% (inactive).
Consider `O=C(COC(=O)c1ccc[nH]c1=O)Nc1ccc2c(c1)OC(F)(F)O2`, for which the inhibition is 5.92% (inactive).
The result for `Cc1cccc(Cn2c(N3CCN(c4ccccc4)CC3)nc3c2c(=O)n(C)c(=O)n3C)c1` reads 1.96% (inactive).
With `COc1cc2c(cc1OC)/C(=C/C(=O)c1ccc(NC(C)=O)cc1)NCC2` the figure was 55.3% (active); with `NS(=O)(=O)c1ccc2nc(NC(=O)C3=COCCO3)sc2c1`, -2.24% (inactive); with `COc1cccc(C(C(=O)NC2CCCC2)N(C(=O)c2ccco2)c2cccc(C(C)=O)c2)c1OC` (stereo not given), -1.88% (inactive).
With `COc1cc(SC)ccc1C(=O)Nc1cc(C)ccn1` the figure was 5.66% (inactive); with `Cc1c(Cl)cccc1NC(=O)NCc1ccc(C)n1C`, -4.12% (inactive); with `COc1cc2ccccc2cc1C(=O)Nc1nc(C)c(C(C)=O)s1`, -6.84% (inactive).
Consider `COc1ccc(Cc2nnc(NC(=O)c3ccc(OC)cc3OC)s2)cc1`, for which the inhibition is -12.4% (inactive).
Regarding `COc1ccc(NC(=O)/C(Cl)=C(/Cl)S(=O)Cc2ccc(C)cc2)cn1` (stereo not given), the inhibition is 59% (active).
The result for `Cc1ccc(N=Cc2c(O)n(-c3nccs3)c(=O)c3ccccc23)c(C)c1` reads -7.35% (inactive); that for `C/C(=N\N=C(N)N)c1ccc(Cl)cc1`, -7.88% (inactive).
The result for `O=[N+]([O-])c1ccc2c(c1)Nc1nc3ccccc3nc1N2` reads -4.77% (inactive); that for `COc1ccc(S(=O)(=O)NCCCc2ccccc2)cc1`, 16% (inactive); that for `C/C(=N\NC(=O)c1cc2c(s1)CCC(C)C2)c1cccnc1` (stereo not given), 9.94% (inactive).
With `CCOC(=O)N1CCN(C(=O)c2ccc3c(=O)n(CCc4ccc(OC)c(OC)c4)c(=O)[nH]c3c2)CC1`, the inhibition is -6.61% (inactive).
The result for `CCN(CC(=O)Nc1ccc(C)c(S(=O)(=O)N(C)C)c1)Cc1ccccc1` reads 2.21% (inactive); that for `COc1ccc(-c2cn3ccsc3n2)cc1`, 16.7% (inactive); that for `Cc1ccc(S(=O)(=O)c2nc(NCCCn3ccnc3)sc2Cl)cc1`, -1.94% (inactive).
`COc1ccc(C(C(=O)NC(C)(C)C)N(Cc2ccc(F)cc2)C(=O)CCC(=O)Nc2cc(C)on2)cc1` (stereo not given): the inhibition was 2.89% (inactive).
With `Cc1cnc(NC(=O)c2ccccn2)s1` the figure was 52.7% (active); with `COc1ccc(-c2cc(-c3ccc(N)cc3)nc(N)c2C#N)cc1OC`, 0.00483% (inactive).
